Common to all, as to assay: PBM; 200 nM protein, PBS
What all share (settings): dsDNA, one strand shown

Assay [1] deals with T1, NKX2-4 (Homo sapiens, UniProt Q9H2Z4 175-261, P217L).
T1 sequence: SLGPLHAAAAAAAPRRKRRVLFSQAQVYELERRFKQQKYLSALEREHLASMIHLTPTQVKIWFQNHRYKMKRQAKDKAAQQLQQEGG

In assay [2] the target is T2, NKX2-4 (Homo sapiens, UniProt Q9H2Z4 175-261, T231S).
T2 sequence: T1 sequence with L43P, T57S

Assay [3] deals with T3, NKX2-4 (Homo sapiens, UniProt Q9H2Z4 175-261).
T3 sequence: T1 sequence with L43P

Assay [4] has as its target T4, NKX2-4 (Homo sapiens, UniProt Q9H2Z4 175-261, R246Q).
T4 sequence: T1 sequence with L43P, R72Q

Positions count from the first letter of the chain named.

In the case of ATCGGTCC, the binding signal was 9.97 upbm affinity estimate (log intensity, higher = more binding, comparable within an allelic series) in the assay with NKX2-4 [1]; 9.94 upbm affinity estimate (log intensity, higher = more binding, comparable within an allelic series) with NKX2-4 [2]; 9.85 upbm affinity estimate (log intensity, higher = more binding, comparable within an allelic series) with NKX2-4 [3]; 9.95 upbm affinity estimate (log intensity, higher = more binding, comparable within an allelic series) with NKX2-4 [4].
In the case of CGGTCGTA, the binding signal with NKX2-4 [1] was 9.63 upbm affinity estimate (log intensity, higher = more binding, comparable within an allelic series); with NKX2-4 [2] it was 9.64 upbm affinity estimate (log intensity, higher = more binding, comparable within an allelic series); with NKX2-4 [3], 9.66 upbm affinity estimate (log intensity, higher = more binding, comparable within an allelic series); with NKX2-4 [4], 9.81 upbm affinity estimate (log intensity, higher = more binding, comparable within an allelic series).
On to CTCAAGCA, for which the binding signal is 11.8 upbm affinity estimate (log intensity, higher = more binding, comparable within an allelic series) with NKX2-4 [1]; 12.1 upbm affinity estimate (log intensity, higher = more binding, comparable within an allelic series) with NKX2-4 [2]; 11.8 upbm affinity estimate (log intensity, higher = more binding, comparable within an allelic series) with NKX2-4 [3]; 12.2 upbm affinity estimate (log intensity, higher = more binding, comparable within an allelic series) in the assay with NKX2-4 [4].
In the case of ACAATGAG, the binding signal with NKX2-4 [1] is 11.4 upbm affinity estimate (log intensity, higher = more binding, comparable within an allelic series); with NKX2-4 [2], 11.5 upbm affinity estimate (log intensity, higher = more binding, comparable within an allelic series); in the assay with NKX2-4 [3], 11.3 upbm affinity estimate (log intensity, higher = more binding, comparable within an allelic series); in the assay with NKX2-4 [4], 11.4 upbm affinity estimate (log intensity, higher = more binding, comparable within an allelic series).
As to GCGGCGAC, the binding signal in the assay with NKX2-4 [1] was 9.68 upbm affinity estimate (log intensity, higher = more binding, comparable within an allelic series); with NKX2-4 [2], 9.58 upbm affinity estimate (log intensity, higher = more binding, comparable within an allelic series); in the assay with NKX2-4 [3], 9.61 upbm affinity estimate (log intensity, higher = more binding, comparable within an allelic series); with NKX2-4 [4] it was 9.79 upbm affinity estimate (log intensity, higher = more binding, comparable within an allelic series).
Take ATGCGTCC: the binding signal with NKX2-4 [1] is 9.7 upbm affinity estimate (log intensity, higher = more binding, comparable within an allelic series); with NKX2-4 [2], 9.56 upbm affinity estimate (log intensity, higher = more binding, comparable within an allelic series); with NKX2-4 [3] it was 9.58 upbm affinity estimate (log intensity, higher = more binding, comparable within an allelic series); in the assay with NKX2-4 [4] it was 9.59 upbm affinity estimate (log intensity, higher = more binding, comparable within an allelic series).
TCCACTAA: the binding signal was 11.6 upbm affinity estimate (log intensity, higher = more binding, comparable within an allelic series) with NKX2-4 [1]; 11.7 upbm affinity estimate (log intensity, higher = more binding, comparable within an allelic series) in the assay with NKX2-4 [2]; 11.5 upbm affinity estimate (log intensity, higher = more binding, comparable within an allelic series) with NKX2-4 [3]; 11.7 upbm affinity estimate (log intensity, higher = more binding, comparable within an allelic series) with NKX2-4 [4].
For the sequence CCGGTAAC, the binding signal was 9.94 upbm affinity estimate (log intensity, higher = more binding, comparable within an allelic series) with NKX2-4 [1]; 9.84 upbm affinity estimate (log intensity, higher = more binding, comparable within an allelic series) with NKX2-4 [2]; 9.9 upbm affinity estimate (log intensity, higher = more binding, comparable within an allelic series) in the assay with NKX2-4 [3]; 9.93 upbm affinity estimate (log intensity, higher = more binding, comparable within an allelic series) with NKX2-4 [4].
CGTTGTCC: the binding signal was 9.74 upbm affinity estimate (log intensity, higher = more binding, comparable within an allelic series) with NKX2-4 [1]; 9.8 upbm affinity estimate (log intensity, higher = more binding, comparable within an allelic series) in the assay with NKX2-4 [2]; 9.79 upbm affinity estimate (log intensity, higher = more binding, comparable within an allelic series) in the assay with NKX2-4 [3]; 9.81 upbm affinity estimate (log intensity, higher = more binding, comparable within an allelic series) in the assay with NKX2-4 [4].
For the sequence CGGCTGTA, the binding signal is 9.81 upbm affinity estimate (log intensity, higher = more binding, comparable within an allelic series) with NKX2-4 [1]; 9.8 upbm affinity estimate (log intensity, higher = more binding, comparable within an allelic series) in the assay with NKX2-4 [2]; 9.77 upbm affinity estimate (log intensity, higher = more binding, comparable within an allelic series) with NKX2-4 [3]; 9.94 upbm affinity estimate (log intensity, higher = more binding, comparable within an allelic series) with NKX2-4 [4].
For GAAGAGTA, the binding signal with NKX2-4 [1] was 11.9 upbm affinity estimate (log intensity, higher = more binding, comparable within an allelic series); in the assay with NKX2-4 [2], 12.2 upbm affinity estimate (log intensity, higher = more binding, comparable within an allelic series); in the assay with NKX2-4 [3], 11.7 upbm affinity estimate (log intensity, higher = more binding, comparable within an allelic series); with NKX2-4 [4], 12.2 upbm affinity estimate (log intensity, higher = more binding, comparable within an allelic series).
For ACTTATCC, the binding signal is 11.9 upbm affinity estimate (log intensity, higher = more binding, comparable within an allelic series) in the assay with NKX2-4 [1]; 12.1 upbm affinity estimate (log intensity, higher = more binding, comparable within an allelic series) with NKX2-4 [2]; 11.7 upbm affinity estimate (log intensity, higher = more binding, comparable within an allelic series) in the assay with NKX2-4 [3]; 12.1 upbm affinity estimate (log intensity, higher = more binding, comparable within an allelic series) in the assay with NKX2-4 [4].
As for GCGGGCCC, the binding signal in the assay with NKX2-4 [1] is 9.61 upbm affinity estimate (log intensity, higher = more binding, comparable within an allelic series); with NKX2-4 [2], 9.54 upbm affinity estimate (log intensity, higher = more binding, comparable within an allelic series); with NKX2-4 [3] it was 9.63 upbm affinity estimate (log intensity, higher = more binding, comparable within an allelic series); with NKX2-4 [4], 9.68 upbm affinity estimate (log intensity, higher = more binding, comparable within an allelic series).
In the case of ACGGCCCG, the binding signal is 9.61 upbm affinity estimate (log intensity, higher = more binding, comparable within an allelic series) with NKX2-4 [1]; 9.59 upbm affinity estimate (log intensity, higher = more binding, comparable within an allelic series) in the assay with NKX2-4 [2]; 9.62 upbm affinity estimate (log intensity, higher = more binding, comparable within an allelic series) with NKX2-4 [3]; 9.64 upbm affinity estimate (log intensity, higher = more binding, comparable within an allelic series) with NKX2-4 [4].
On to CCGGTCGC, for which the binding signal in the assay with NKX2-4 [1] is 9.53 upbm affinity estimate (log intensity, higher = more binding, comparable within an allelic series); with NKX2-4 [2], 9.41 upbm affinity estimate (log intensity, higher = more binding, comparable within an allelic series); in the assay with NKX2-4 [3], 9.5 upbm affinity estimate (log intensity, higher = more binding, comparable within an allelic series); with NKX2-4 [4], 9.51 upbm affinity estimate (log intensity, higher = more binding, comparable within an allelic series).

The values above are taken from paper PMC11006913.
